The values below come from the supplement of paper PMC10849652.

Of roughly 7,900 targets only a part is listed; those with a hit were picked by preference. About 0.6% of all pairs of compound and target were hits. Values without a mark were called inactive.

Compound in the assay: c1cn2cc(-c3ccc4cn[nH]c4c3)nc(Nc3ccc(N4CCOCC4)cc3)c2n1 [entospletinib]
As to the kind of experiment: log2 fold change, soluble protein after heating vs DMSO (PISA); higher = thermal stabilisation; K562 cells, 10 uM, 30 min; active = over 0.2 and 3.5 SD of the protein, either way, in both replicates (recomputed). The method in brief: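 For each measurement, 10 μM compound was applied for 30 min to K562 cells at 2×10^6 cells/mL. Aliquots were heated for 3 min across 48°C-58°C, pooled, and extracted in PBS with 0.5% NP-40 at 4°C; the supernatant after 21,000xg for 90 min was soluble protein. This was quantified by TMTpro 16plex LC-MS/MS with channel sums equalised, and thermal stability was reported relative to control samples from duplicates, on a log2 fold-change scale.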

Sequence of UniProt A6NHR9 (A6NHR9 whole entry, looked up): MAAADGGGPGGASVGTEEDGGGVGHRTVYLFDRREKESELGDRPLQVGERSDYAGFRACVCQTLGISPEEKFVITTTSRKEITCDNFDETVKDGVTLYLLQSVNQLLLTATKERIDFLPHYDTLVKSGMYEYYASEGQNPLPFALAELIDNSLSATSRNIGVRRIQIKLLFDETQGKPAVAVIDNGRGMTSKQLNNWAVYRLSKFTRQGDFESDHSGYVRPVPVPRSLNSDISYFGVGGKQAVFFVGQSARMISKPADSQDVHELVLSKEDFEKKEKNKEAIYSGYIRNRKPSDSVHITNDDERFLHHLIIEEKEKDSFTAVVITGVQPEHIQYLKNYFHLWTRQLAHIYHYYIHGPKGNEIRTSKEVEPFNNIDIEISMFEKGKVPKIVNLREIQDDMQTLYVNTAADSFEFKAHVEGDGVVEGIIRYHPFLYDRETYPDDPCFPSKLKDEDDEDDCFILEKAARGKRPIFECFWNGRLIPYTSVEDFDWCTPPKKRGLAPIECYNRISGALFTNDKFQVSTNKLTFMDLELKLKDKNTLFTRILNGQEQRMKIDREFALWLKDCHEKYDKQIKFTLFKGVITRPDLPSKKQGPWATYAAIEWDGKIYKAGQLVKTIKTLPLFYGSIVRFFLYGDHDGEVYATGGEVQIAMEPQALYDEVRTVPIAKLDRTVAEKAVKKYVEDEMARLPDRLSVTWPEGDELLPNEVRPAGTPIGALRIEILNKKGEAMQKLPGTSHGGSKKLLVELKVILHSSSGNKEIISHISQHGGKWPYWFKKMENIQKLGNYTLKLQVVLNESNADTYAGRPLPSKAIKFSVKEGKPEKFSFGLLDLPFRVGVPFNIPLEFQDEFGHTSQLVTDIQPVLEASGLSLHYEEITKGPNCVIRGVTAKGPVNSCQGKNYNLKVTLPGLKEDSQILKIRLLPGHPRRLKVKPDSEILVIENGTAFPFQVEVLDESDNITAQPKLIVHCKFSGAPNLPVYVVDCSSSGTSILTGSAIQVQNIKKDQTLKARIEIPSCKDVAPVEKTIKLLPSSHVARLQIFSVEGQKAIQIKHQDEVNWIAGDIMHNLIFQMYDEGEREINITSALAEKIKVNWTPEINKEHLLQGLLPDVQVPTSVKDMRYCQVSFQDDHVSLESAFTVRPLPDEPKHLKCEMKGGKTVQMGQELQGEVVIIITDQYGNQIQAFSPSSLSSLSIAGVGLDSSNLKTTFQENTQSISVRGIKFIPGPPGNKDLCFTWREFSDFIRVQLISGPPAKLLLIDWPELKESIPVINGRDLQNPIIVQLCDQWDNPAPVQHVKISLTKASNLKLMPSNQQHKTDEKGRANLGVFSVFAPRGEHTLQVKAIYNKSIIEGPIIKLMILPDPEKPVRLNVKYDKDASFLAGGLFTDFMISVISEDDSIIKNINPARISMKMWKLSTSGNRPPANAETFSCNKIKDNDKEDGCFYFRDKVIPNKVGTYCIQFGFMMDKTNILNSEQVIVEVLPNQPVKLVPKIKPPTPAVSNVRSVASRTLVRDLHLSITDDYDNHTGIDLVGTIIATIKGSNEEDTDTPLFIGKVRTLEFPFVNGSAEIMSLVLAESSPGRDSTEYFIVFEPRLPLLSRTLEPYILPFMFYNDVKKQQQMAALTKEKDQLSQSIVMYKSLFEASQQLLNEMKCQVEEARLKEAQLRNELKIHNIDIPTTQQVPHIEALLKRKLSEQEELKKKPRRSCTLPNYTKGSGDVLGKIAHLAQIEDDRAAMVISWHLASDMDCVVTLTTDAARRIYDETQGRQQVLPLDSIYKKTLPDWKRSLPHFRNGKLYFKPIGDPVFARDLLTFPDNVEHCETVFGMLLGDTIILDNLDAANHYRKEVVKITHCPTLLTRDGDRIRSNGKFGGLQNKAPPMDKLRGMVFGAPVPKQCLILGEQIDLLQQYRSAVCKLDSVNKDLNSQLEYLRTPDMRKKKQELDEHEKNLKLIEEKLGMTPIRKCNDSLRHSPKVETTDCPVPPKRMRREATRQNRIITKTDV
Sequence of UniProt Q9BWG4 (Q9BWG4 whole entry, looked up): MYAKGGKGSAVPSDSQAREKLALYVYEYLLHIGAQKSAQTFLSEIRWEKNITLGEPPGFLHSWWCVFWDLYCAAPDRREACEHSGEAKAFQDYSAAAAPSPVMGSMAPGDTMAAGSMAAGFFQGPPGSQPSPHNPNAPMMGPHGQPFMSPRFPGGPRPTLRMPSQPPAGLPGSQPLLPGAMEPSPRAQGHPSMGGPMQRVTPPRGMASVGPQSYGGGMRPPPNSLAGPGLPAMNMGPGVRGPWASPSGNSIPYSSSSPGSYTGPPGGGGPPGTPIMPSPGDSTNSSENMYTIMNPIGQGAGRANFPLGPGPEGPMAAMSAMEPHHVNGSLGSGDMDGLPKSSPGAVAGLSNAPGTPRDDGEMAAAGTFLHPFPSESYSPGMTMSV
Sequence of UniProt O60271 (O60271 whole entry, looked up): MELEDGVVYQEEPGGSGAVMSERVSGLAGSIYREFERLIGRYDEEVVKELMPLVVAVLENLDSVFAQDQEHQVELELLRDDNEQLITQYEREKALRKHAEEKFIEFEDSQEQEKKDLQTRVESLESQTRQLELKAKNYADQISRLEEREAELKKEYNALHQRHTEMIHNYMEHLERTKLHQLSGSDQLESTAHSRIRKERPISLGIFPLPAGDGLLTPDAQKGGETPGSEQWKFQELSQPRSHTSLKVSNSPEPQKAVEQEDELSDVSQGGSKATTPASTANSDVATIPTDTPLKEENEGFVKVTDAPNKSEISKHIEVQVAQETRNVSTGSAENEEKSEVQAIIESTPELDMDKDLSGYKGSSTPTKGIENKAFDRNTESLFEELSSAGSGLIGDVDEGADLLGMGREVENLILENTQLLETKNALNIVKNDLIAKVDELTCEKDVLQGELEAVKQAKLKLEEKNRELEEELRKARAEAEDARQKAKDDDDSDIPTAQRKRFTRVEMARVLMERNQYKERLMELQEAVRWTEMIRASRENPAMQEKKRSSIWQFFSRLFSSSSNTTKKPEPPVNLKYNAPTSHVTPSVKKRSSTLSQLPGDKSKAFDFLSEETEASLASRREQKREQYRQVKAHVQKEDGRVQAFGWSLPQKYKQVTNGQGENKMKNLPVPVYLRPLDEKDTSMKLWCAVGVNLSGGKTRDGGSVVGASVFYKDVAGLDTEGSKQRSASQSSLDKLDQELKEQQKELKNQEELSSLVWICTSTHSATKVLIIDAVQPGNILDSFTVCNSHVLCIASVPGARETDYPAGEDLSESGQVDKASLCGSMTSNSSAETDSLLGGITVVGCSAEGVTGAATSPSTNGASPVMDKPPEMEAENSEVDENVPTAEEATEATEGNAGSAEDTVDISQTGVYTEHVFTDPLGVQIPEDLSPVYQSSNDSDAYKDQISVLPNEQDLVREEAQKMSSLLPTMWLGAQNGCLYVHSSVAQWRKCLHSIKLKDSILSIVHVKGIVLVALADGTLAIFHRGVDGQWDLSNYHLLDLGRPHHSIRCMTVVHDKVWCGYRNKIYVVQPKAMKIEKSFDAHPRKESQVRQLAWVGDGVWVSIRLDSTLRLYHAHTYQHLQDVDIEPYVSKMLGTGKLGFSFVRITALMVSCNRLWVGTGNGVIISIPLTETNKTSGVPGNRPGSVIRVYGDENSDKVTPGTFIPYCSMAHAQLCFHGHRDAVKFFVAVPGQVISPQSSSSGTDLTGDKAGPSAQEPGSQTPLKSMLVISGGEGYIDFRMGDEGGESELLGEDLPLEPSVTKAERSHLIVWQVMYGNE
Sequence of UniProt O43615 (O43615 whole entry, looked up): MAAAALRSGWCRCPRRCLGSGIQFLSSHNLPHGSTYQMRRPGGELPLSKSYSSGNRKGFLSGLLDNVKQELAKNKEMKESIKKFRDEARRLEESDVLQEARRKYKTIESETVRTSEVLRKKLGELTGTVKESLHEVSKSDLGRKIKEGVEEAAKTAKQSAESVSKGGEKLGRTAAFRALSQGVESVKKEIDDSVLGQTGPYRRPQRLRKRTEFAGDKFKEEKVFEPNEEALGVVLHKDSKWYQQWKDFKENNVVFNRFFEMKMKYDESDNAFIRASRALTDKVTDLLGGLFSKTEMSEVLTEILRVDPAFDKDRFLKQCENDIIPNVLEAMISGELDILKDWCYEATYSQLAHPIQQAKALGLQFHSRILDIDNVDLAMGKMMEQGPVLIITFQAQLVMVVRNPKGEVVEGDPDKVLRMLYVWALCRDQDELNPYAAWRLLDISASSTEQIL
Sequence of UniProt Q6XR72 (Q6XR72 whole entry, looked up): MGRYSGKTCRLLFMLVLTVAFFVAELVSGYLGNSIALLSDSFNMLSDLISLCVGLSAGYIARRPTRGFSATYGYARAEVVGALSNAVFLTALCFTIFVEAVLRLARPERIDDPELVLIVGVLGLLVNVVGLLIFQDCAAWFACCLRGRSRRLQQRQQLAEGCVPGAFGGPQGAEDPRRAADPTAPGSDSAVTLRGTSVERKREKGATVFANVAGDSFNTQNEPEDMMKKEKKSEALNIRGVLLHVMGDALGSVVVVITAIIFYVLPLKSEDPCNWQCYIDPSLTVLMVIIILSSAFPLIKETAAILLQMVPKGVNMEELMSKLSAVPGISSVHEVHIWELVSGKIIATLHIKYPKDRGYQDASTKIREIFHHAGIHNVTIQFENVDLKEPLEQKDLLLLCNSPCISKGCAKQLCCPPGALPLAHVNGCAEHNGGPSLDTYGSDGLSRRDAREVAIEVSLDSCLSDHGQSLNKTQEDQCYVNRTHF
Sequence of UniProt Q9P289 (Q9P289 whole entry, looked up): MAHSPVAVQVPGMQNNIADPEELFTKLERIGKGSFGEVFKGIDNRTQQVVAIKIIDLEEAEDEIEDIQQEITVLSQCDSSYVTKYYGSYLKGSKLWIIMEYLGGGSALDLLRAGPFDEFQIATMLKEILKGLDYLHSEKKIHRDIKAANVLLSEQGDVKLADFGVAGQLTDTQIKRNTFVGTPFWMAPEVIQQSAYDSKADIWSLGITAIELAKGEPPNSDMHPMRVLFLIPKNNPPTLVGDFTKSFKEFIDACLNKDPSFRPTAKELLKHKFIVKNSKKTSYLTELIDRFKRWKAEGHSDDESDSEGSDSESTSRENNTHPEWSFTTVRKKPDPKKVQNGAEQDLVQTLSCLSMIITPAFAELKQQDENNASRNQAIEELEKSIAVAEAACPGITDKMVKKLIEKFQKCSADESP

Turning to SPAG9 (UniProt O60271), the log2 fold change was 0.024.
For STARD3NL (UniProt O95772) the value was -0.088; for SLK isoform 2 (UniProt Q9H2G2), -0.059; for SSRP1 (UniProt Q08945), -0.027.
For TIMM44 (UniProt O43615) the value was -0.036; for SQSTM1 (UniProt Q13501), 0.02; for SUPT16H (UniProt Q9Y5B9), -0.055.
In the case of SNX15 (UniProt Q9NRS6) it was 0.124; in that of STAT5A (UniProt P42229), -0.087.
For SRSF9 (UniProt Q13242), the log2 fold change was 0.094.
In the case of SSB (UniProt P05455) it was -0.051; in that of TAX1BP1 (UniProt Q86VP1), 0.029; in that of SLC25A36 (UniProt Q96CQ1), 0.022.
Take TBP (UniProt P20226): the log2 fold change is 0.012.
As to TGFBI (UniProt Q15582), the log2 fold change is 0.063.
In the case of SPAST (UniProt Q9UBP0) it was 0; in that of SLC44A2 isoform 2 (UniProt Q8IWA5), -0.085.
For TBC1D9B (UniProt Q66K14) the value was 0.138; for SMARCB1 (UniProt Q12824), 0.887 (active).
In the case of SNX2 (UniProt O60749) it was -0.015; in that of SLC30A10 (UniProt Q6XR72), 0.01.
Take SP2 (UniProt Q02086): the log2 fold change was 0.07.
As for SMPD4 isoform 4 (UniProt Q9NXE4), the log2 fold change was 0.143.
In the case of TIMM10B (UniProt Q9Y5J6) it was 0.045; in that of SPINDOC (UniProt Q9BUA3), 0.018; in that of SUGP1 (UniProt Q8IWZ8), -0.04.
In the case of SP1 (UniProt P08047) it was 0.068; in that of STK26 (UniProt Q9P289), -0.022; in that of SNRK (UniProt Q9NRH2), -0.27.
As to SPTBN1 (UniProt Q01082), the log2 fold change is 0.024.
Regarding TBC1D15 isoform 3 (UniProt Q8TC07), the log2 fold change was 0.007.
On to SRP68 (UniProt Q9UHB9), for which the log2 fold change was 0.091.
As to THYN1 (UniProt Q9P016), the log2 fold change was 0.011.
In the case of SULT1A1 (UniProt P50225) it was -0.057; in that of STK11IP (UniProt Q8N1F8), 0.036; in that of STK4 (UniProt Q13043), -0.024.
For STAT5B (UniProt P51692) the value was -0.053.
SSBP4 (UniProt Q9BWG4): the log2 fold change was 0.119.
In the case of THADA (UniProt Q6YHU6) it was 0.004; in that of SP3 (UniProt Q02447), -0.071; in that of SSX2 (UniProt Q16385), 0.041.
For SORT1 (UniProt Q99523) the value was 0.05; for SMCHD1 (UniProt A6NHR9), 0.049.
Turning to SMDT1 (UniProt Q9H4I9), the log2 fold change is 0.01.
For TIAL1 isoform 2 (UniProt Q01085) the value was 0.003; for SRXN1 (UniProt Q9BYN0), -0.079; for TJP2 isoform 7 (UniProt Q9UDY2), 0.037.
